High-throughput results (PubChem BioAssay)
Autofluor counter: compound fluorescence in toxin protease inhibitor counterscreen. AID 624483. compound autofluorescence counterscreen, microsphere flow cytometry; stronger effect = higher value. fluorescence intensity (no concentration beside the values). actives 3.1% (n = 360,000); in the data active = fluorescence intensity above about 16000; inconclusive = no clear call, values can overlap the other calls
MazF activator: increases E. coli MazEF RNase cleavage of RNA | FAM/BHQ RNA-DNA oligo cleavage fluorescence, 5 h | activation, % at 20 µM | actives 0.32% (n = 350,000) | AID 504720; in the data active = activation above about 50%
Target sequence (P0AE70 whole entry, looked up): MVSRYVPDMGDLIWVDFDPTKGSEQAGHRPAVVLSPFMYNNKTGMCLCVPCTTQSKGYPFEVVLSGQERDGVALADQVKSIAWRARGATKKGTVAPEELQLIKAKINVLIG
BoNT-A LC inh2: inhibitors of Botulinum neurotoxin A light chain protease | multiplex microsphere protease substrate cleavage, flow cytometry | inhibition, % at 10 µM | actives 0.17% (n = 360,000) | AID 588499; note: plate controls were buffer without enzyme for full effect and enzyme alone for no effect
Anthrax LF prot: blocks Bacillus anthracis lethal factor protease; actives 0.12% (n = 360,000); multiplex microsphere protease cleavage assay, LF; P15917; inhibition, % at 10 µM; AID 588501; note: plate controls were buffer without enzyme for full effect and enzyme alone for no effect
VHR inh abs: inhibitors of human VHR1 phosphatase (DUSP3) | P51452 | recombinant VHR phosphatase, pNPP absorbance | inhibition, % at 13.3 µM | actives 0.52% (n = 290,000) | AID 1654; in the data active = inhibition above about 50%
Target sequence (P51452 whole entry, looked up): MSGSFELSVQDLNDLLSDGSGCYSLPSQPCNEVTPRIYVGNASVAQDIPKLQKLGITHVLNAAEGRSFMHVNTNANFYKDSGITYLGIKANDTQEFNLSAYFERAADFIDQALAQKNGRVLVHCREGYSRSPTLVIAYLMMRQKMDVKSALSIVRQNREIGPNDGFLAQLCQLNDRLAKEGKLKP
BoNT F protease: BoNT F light chain protease inhibition; actives 0.22% (n = 360,000); inhibition, % at 10 µM; Multiplex microsphere protease cleavage assay, flow cytometry; in the data active = inhibition above about 35%, passing the limit was not always enough; inconclusive = no clear call, values can overlap the other calls; note: plate controls were buffer without enzyme for full effect and enzyme alone for no effect
An asterisk follows results filed as active; ? = inconclusive; nt = not tested or not shown; ! = not confirmed by another sample. Most compounds without a hit are left out; they make up all but 4.1% or so of the library. Cut-off read from the data, not from the text of the source, unless noted: active = inhibition above about 30%; inconclusive = no clear call, values can overlap the other calls; inactive = below that.

SMILES | Autofluor counter | MazF activator | BoNT-A LC inh2 | Anthrax LF prot | VHR inh abs | BoNT F protease
O=CNCCCc1nc2ccccc2n1Cc1ccccc1 | 16906* | -0.7 | -0.7 | -2.6 | 15.4 | 0.8
Cc1nn(-c2ccccc2)c(C)c1/C=N/NC(=O)c1cc(-c2ccc(Cl)s2)[nH]n1 | 17595* | -15.2 | -4.4 | -4.8 | 31.1 | -9.6
CCC(C)Sc1cc(C(F)(F)F)c(C(=O)Nc2ccc(Cl)cc2)cn1 (stereo not drawn) | 5622 | 8.5 | -0.5 | 0.8 | 2.6 | -2.9
CCOc1ccc(NC(=O)c2cccc(-n3cnnn3)c2)cc1 | 23535* | -2.4 | ? | -2.2 | -10.1 | -4.3
COc1cccc(-c2nnc3n2N=C(c2cccc(Br)c2)CS3)c1 | 20881* | -11.5 | ? | -0.3 | 3.4 | -5.3
CC(O)(c1cccnc1)c1nc(-c2cccc3cccnc23)cs1 (stereo not drawn) | 2889 | nt | -0.4 | -7.1 | nt | 1.4
CCN(CC)S(=O)(=O)c1cccc(C(=O)Nc2cccnc2)c1 | 22467* | -10.1 | ? | -8.0 | 9.1 | 2.8
COc1ccc(CCNCC(O)COc2cccc(C(C)=O)c2)cc1OC (stereo not drawn) | 3560 | 1.1 | -2.3 | -8.9 | -3.3 | -39.2
CCc1nc2oc3cc(OC)ccc3c(=O)c2c(=O)n1Cc1ccccc1 | 24709* | 7.7 | ? | -1.3 | 7.8 | -3.8
FC(F)Sc1ccc(Nc2ncnc3nc[nH]c23)cc1 | 23588* | 2.6 | ? | -3.5 | -9.4 | -4.5
CCOC(=O)CCCCC(=O)c1[nH]c(=O)[nH]c1C[n+]1ccc(C)cc1 | 4458 | -2.5 | 0.4 | -2.6 | 2.7 | -1.6
COC(=O)c1ccc(CS(=O)(=O)c2ccccc2C)o1 | 23513* | 2.0 | ? | -2.3 | nt | 1.0
O=C(NCCCNC(=O)c1ccccn1)c1ccc(F)cc1 | 6227 | 5.0 | -3.0 | -0.7 | 19.6 | -10.3
COC(=O)c1ccc(CSc2nc3ccc(Cl)cc3[nH]2)o1 | 3670 | -1.0 | 0.7 | 0.3 | 14.5 | -8.3
COc1ccc(C(=O)N2CCCC(C)(C(=O)NS(=O)(=O)C3CC3)C2)c(OC)c1 (stereo not drawn) | 3733 | nt | -0.2 | -6.8 | nt | -5.1
O=C(COc1ccc(Cl)cc1)Nc1nc(-c2ccc(S(=O)(=O)N3CCOCC3)cc2)cs1 | 22761* | -8.5 | ? | -1.5 | -23.4 | -0.1
COc1ccc(C(=O)Nc2ccc(-c3cn4ccsc4n3)cc2)cc1S(=O)(=O)N1CCOCC1 | 20320* | -6.2 | ? | -9.9 | 18.8 | 3.9
Cc1cc(C=C(C#N)C#N)ccc1N1CCCC1 | 3451 | -408.9 | 50.2* | 20.9 | 6.9 | 14.0
Cc1nn(-c2ccccc2)c2c1C(c1cccs1)C(C#N)=C(N)O2 (stereo not drawn) | 5486 | -1.4 | -0.1 | -6.4 | 22.3 | -5.6
CCN1c2ccccc2NC2C1C(C(C)=O)C(=O)N2c1ccc(Cl)cc1 (stereo not drawn) | 19587* | -16.0 | 20.0 | 9.3 | 0.8 | 4.1
CCOc1ccccc1C1C(C#N)=C(N)Oc2cc(N)ccc21 (stereo not drawn) | 21823* | 7.3 | 3.1 | -7.0 | 15.8 | 0.5
CC(C)C1=C2OC(N)=C(C#N)C(C#N)=C2C(C)CC1 (stereo not drawn) | 22045* | -21.8 | -4.6 | 0.0 | 8.5 | -7.2
CCn1c(CSc2nc3ccccc3s2)n[nH]c1=S | 20748* | 4.9 | -2.1 | -1.1 | 7.6 | -3.0
CCOC(=O)c1c(C)c(C(=O)NCc2cccs2)c(C)n1CC | 20405* | -6.3 | 0.9 | -0.8 | 5.0 | 2.1
O=C(Nc1ccc(N2CCCCC2)cc1)c1ccccc1 | 14428 | 2.7 | -1.5 | -16.4 | 3.6 | -51.3
SMILES | Autofluor counter | MazF activator | BoNT-A LC inh2 | Anthrax LF prot | VHR inh abs | BoNT F protease
CCCCn1c(N)c(N(CCOC)C(=O)c2oc3c(Cl)cccc3c2C)c(=O)[nH]c1=O | 3779 | -1.9 | 0.5 | -2.7 | nt | -2.8
Cc1[nH][nH]c(=O)c1C(c1c(C)[nH][nH]c1=O)c1cn(Cc2ccccc2Cl)c2ccccc12 | 2189 | 70.6* | 0.4 | -3.4 | -5.3 | -7.9
COc1ccc(-c2cc3nc(NCC4CCCCC4)n(C)c(=O)c3s2)cc1OC | 3864 | nt | 0.4 | 2.4 | nt | -0.5
COC(=O)c1sc2ccccc2c1C(=O)OC | 22728* | -7.0 | ? | 3.6 | 29.3 | 3.5
Cn1c(=O)c(=O)n(C)c2cc(S(=O)(=O)Nc3ccc4c(c3)OCCO4)ccc21 | 22407* | -1.1 | ? | -2.4 | 26.3 | -1.8
CSc1nsc(SC)c1-c1ccc(Cl)cc1 | 2892 | -2.0 | -0.4 | -2.8 | nt | -1.2
CC(C)c1ccc(NC(=O)COc2ccc(S(=O)(=O)N3CCOCC3)cc2)cc1 | 3683 | -2.8 | 0.2 | 0.0 | -5.8 | -3.3
O=C(CN1c2ccccc2S(=O)(=O)c2ccccc21)NCc1ccc(F)cc1 | 5400 | 11.0 | -1.5 | -1.3 | 1.3 | -5.2
O=C(CCNC(=O)c1ccc(Cl)cc1)Nc1ccccc1N1CCCCC1 | 5128 | 6.5 | 1.4 | 4.2 | nt | -0.8
COc1ccc(C(=O)NC(=S)N2CC(C)OC(C)C2)cc1 (stereo not drawn) | 2569 | 8.9 | 0.1 | 2.9 | -9.9 | -5.6
O=c1c2cc(N3CCOCC3)ccc2[nH]c(=S)n1Cc1ccc(Cl)cc1 | 16514* | 2.7 | 0.7 | 0.7 | 28.5 | 2.3
N#Cc1nc(-c2cccs2)oc1N1CCN(c2ccccc2)CC1 | 20556* | 2.2 | -3.0 | -3.2 | 6.5 | -4.7
C=CCn1c(SCC(=O)C(C)(C)C)nnc1-c1cccs1 | 23404* | 0.3 | -0.2 | -0.5 | -29.1 | 0.4
COC(=O)CCCCCCCCCCN1CCCCC1 | 2559 | 0.3 | 0.0 | -1.1 | 12.6 | -2.3
CCN(CCCNC(=O)COc1cc(=O)n(C)c2ccccc12)c1cccc(C)c1 | 17522* | 3.6 | 7.0 | -12.3 | 32.2 | 4.4
O=C(C[C@H]1C(=O)N(C2CCCCC2)C[C@@H]1c1ccccc1)Nc1ccc(Br)cc1 | 3019 | 13.2 | -0.2 | -6.5 | nt | 4.3
COc1ccc(-n2c(/C=C/c3ccc(O)c(OC)c3)nc3ccccc3c2=O)cc1 | 2862 | -31.1 | 1.9 | -0.7 | 8.6 | 35.8*
CCOc1cc(C(=O)Nc2cnccn2)cc(OCC)c1OCC | 20443* | -1.4 | -3.2 | -1.4 | 1.2 | -2.4
Cc1c(CC(=O)O)c(=O)oc2c(C)c(OCc3ccc(F)cc3Cl)ccc12 | 3385 | -32.2 | 2.1 | 8.6 | 14.1 | 34.6*
CCCCn1c(N)c(N(C)C(=O)c2ccc(-n3cccn3)cc2)c(=O)[nH]c1=O | 9000 | 4.9 | -1.6 | -5.4 | nt | -3.6
Oc1ccc(Cl)cc1CNCC1CCCO1 (stereo not drawn) | 20694* | -1.5 | -3.7 | -2.1 | 7.9 | -6.7
COc1ccc(-n2cccc2C=O)cc1 | 2784 | -8.2 | -0.7 | -1.4 | 4.7 | -5.4
COc1ccc(NC(=O)CN2CCN(CC(=O)Nc3ccccc3Cl)CC2)c(OC)c1 | 22552* | -2.1 | 3.5 | -1.1 | 16.6 | 1.0
O=C(/C=C/c1cc([N+](=O)[O-])ccc1OC(F)F)Nc1cccc2ccccc12 | 2795 | 11.4 | -0.4 | 1.2 | 29.8 | -5.6
CCOC(=O)C1=C(CSc2nccn2C)NC(=O)NC1c1ccc2c(c1)OCO2 (stereo not drawn) | 2739 | 9.6 | -0.2 | -1.1 | 8.5 | -0.8
